# Test results: PubChem BioAssay (NCATS)
# Inconclusive results are not listed. A number with no mark means an inactive call. Calls of active or inactive are those of the source. Calls follow the shape of the dose curve; as a rule, active = well fitted cell-killing curve with a large enough effect; inconclusive = small, poorly fitted or top-dose-only effect; inactive = flat fitted curve, though single readings scatter.
# Assay: Cell Viability - LYMP2-016 (AID 984);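 also: cells exposed to compound for 24 hours at 37 °C; nearly all actives have a fitted effect of over 55% in size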; as to activity change, negative = cytotoxicity: % is scaled to controls: 0 for no effect and ±100 for the full control effect
# Settings: LYMP2-016 lymphoblastoid cell viability, qHTS; series mostly up to 92.2 µM; activity change, negative = cytotoxicity: at the top concentration
# Method in brief: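 Acute toxicity in a Coriell human lymphoblastoid line is scored as loss of intracellular ATP over 24 h of treatment in complete medium. CellTiter-Glo signal is fitted across concentrations with the Hill equation to give AC50.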
# Potency is read from the fitted curve at half-maximal effect.
SMILES,"activity change, negative = cytotoxicity [%]",Potency
C=CCn1c(=O)n(CC=C)c(=O)n(CC=C)c1=O,-10,
Nc1nc(-c2ccccc2)cs1,-8.23,
CCCCC/C=C/C=C/C=O,,50.1 µM (active)
CCC(=O)/C=C/C1C(C)=CCCC1(C)C (stereo not drawn),-22.4,
O=C(O)c1ccccc1[N+](=O)[O-],-3.82,
Nc1cccc(N)c1,-8.74,
CN(C)c1cccc(O)c1,-2.62,
O=C(O)c1ccc(C(=O)O)cc1,4.62,
NCCCCCCN,-1.92,
CC(C)(C)OCC1CO1 (stereo not drawn),-6.53,
Cc1cc(C2(c3cc(C)c(O)cc3C)OS(=O)(=O)c3ccccc32)c(C)cc1O,-6.81,
Cc1ccccc1C(=O)O,-5.18,
CC(C)(C)OC=O,-24.4,
COc1cccc(N)c1,-3.59,
CCCCC(CC)CO (stereo not drawn),-0.65,
O=[N+]([O-])c1ccccc1CCO,3.33,
COCCOC(=O)c1ccccc1C(=O)OCCOC,-10.6,
O=C(O)c1cccc([N+](=O)[O-])c1,-2.3,
CCCCOCCOCCSC#N,-11,

SMILES,"activity change, negative = cytotoxicity [%]",Potency
CC1(N)CCC(C(C)(C)N)CC1 (stereo not drawn),-6.79,
CCCCC(CC)CNCC(CC)CCCC (stereo not drawn),-2.11,
Nc1nc(CC(=O)O)cs1,-6.82,
N#Cc1ccccc1,-2.3,
O=[N+]([O-])c1ccc(Cl)cc1Cl,-3.59,
C=CCCCCCCC=C,-7.48,
CC(O)COC(C)(C)C (stereo not drawn),-3.01,
CC(C)C(C)C,7.45,
CCN(C(=O)N(CC)c1ccccc1)c1ccccc1,-5.64,
O=C(O)c1ccc(CO)o1,-26.5,
Cc1ccc(C)o1,-7.79,
O=CNc1ccccc1,-6.55,
NS(=O)(=O)O,-1.16,
CC(=O)OCCC(C)C,0.225,
Cc1cccc(Br)c1,-5.23,
NC(=S)NNC(N)=S,-5.03,
Cc1cccc2cccnc12,-6.44,
CC(=O)c1ccccn1,-3.71,

# Assay: Cell Viability - LYMP2-018 (AID 985);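 also: compound exposure lasted 24 hr at 37 °C; nearly all actives have a fitted effect of over 50% in size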;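 as to activity change, negative = cytotoxicity: plate controls were DMSO only for no effect and tetraoctylammonium bromide at 92 µM for full effect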
# Settings: LYMP2-018 lymphoblastoid cells, viability (qHTS); series mostly up to 92.2 µM; activity change, negative = cytotoxicity: at the top concentration
# Method in brief: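 Luminescent ATP signal (CellTiter-Glo, read after 30 min at room temperature) reports viable cells after 24 hr compound treatment at 37 C. Concentration-response data were fitted to the standard Hill equation for AC50.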
SMILES,"activity change, negative = cytotoxicity [%]",Potency
C=CCn1c(=O)n(CC=C)c(=O)n(CC=C)c1=O,-15.1,
CCCCC/C=C/C=C/C=O,,79.4 µM (active)
Cc1ccc(C(=O)O)cc1,-5.16,
CCC(=O)/C=C/C1C(C)=CCCC1(C)C (stereo not drawn),-24.5,
O=C(O)c1ccccc1[N+](=O)[O-],-15.6,
Nc1cccc(N)c1,-6.52,
CN(C)c1cccc(O)c1,-1.15,
O=C(O)c1ccc(C(=O)O)cc1,-13,
NCCCCCCN,-12.5,
CC(C)(C)OCC1CO1 (stereo not drawn),-18.4,
Cc1cc(C2(c3cc(C)c(O)cc3C)OS(=O)(=O)c3ccccc32)c(C)cc1O,-8.58,
Cc1ccccc1C(=O)O,-8.33,
COc1cccc(N)c1,4.45,
CCCCC(CC)CO (stereo not drawn),-6.17,
O=[N+]([O-])c1ccccc1CCO,-2.4,
COCCOC(=O)c1ccccc1C(=O)OCCOC,-14.9,
O=C(O)c1cccc([N+](=O)[O-])c1,-16.3,

SMILES,"activity change, negative = cytotoxicity [%]",Potency
CC1(N)CCC(C(C)(C)N)CC1 (stereo not drawn),-6.92,
CCCCC(CC)CNCC(CC)CCCC (stereo not drawn),-2.2,
Nc1nc(CC(=O)O)cs1,-3.36,
N#Cc1ccccc1,4.21,
O=[N+]([O-])c1ccc(Cl)cc1Cl,-0.89,
C=CCCCCCCC=C,-18.6,
CC(O)COC(C)(C)C (stereo not drawn),7.64,
CC(C)C(C)C,-9.91,
O=C(O)c1ccc(CO)o1,-16.4,
Cc1ccc(C)o1,0.863,
O=CNc1ccccc1,-13,
NS(=O)(=O)O,-15.6,
Cc1cccc(Br)c1,-11,
NC(=S)NNC(N)=S,-21.5,
Cc1cccc2cccnc12,-6.2,
CC1=C(/C=C/C(C)=C/C=C/C(C)=C\C=O)C(C)(C)CCC1,,50.1 µM (active)

# Assay: Cell Viability - LYMP2-020 (AID 986); also: nearly all actives have a fitted effect of over 55% in size;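 as to activity change, negative = viability loss: plate controls were DMSO only for no effect and tetraoctylammonium bromide at 92 µM for full effect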
# Settings: series mostly up to 92.2 µM; activity change, negative = viability loss: at the top concentration
# Method in brief: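 Luminescent ATP signal (CellTiter-Glo, 30 min at room temperature) is the read-out after 24 h compound treatment of lymphoblastoid cells at 37 C. AC50 values come from Hill-equation fits across concentrations.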
SMILES,"activity change, negative = viability loss [%]",Potency
C=CCn1c(=O)n(CC=C)c(=O)n(CC=C)c1=O,6.14,
Nc1nc(-c2ccccc2)cs1,-14.5,
CCCCC/C=C/C=C/C=O,,39.8 µM (active)
Cc1ccc(C(=O)O)cc1,12.8,
CCC(=O)/C=C/C1C(C)=CCCC1(C)C (stereo not drawn),-29.4,
O=C(O)c1ccccc1[N+](=O)[O-],4.04,
Nc1cccc(N)c1,-1.09,
CN(C)c1cccc(O)c1,-7.2,
O=C(O)c1ccc(C(=O)O)cc1,3.01,
NCCCCCCN,1.37,
CC(C)(C)OCC1CO1 (stereo not drawn),-11.3,
Cc1cc(C2(c3cc(C)c(O)cc3C)OS(=O)(=O)c3ccccc32)c(C)cc1O,-15.2,
Cc1ccccc1C(=O)O,-3.5,
COc1cccc(N)c1,3.37,
CCCCC(CC)CO (stereo not drawn),5.68,
O=[N+]([O-])c1ccccc1CCO,-4.74,
COCCOC(=O)c1ccccc1C(=O)OCCOC,-8.84,
O=C(O)c1cccc([N+](=O)[O-])c1,-23.7,
CCCCCNCCCCC,-6.3,

SMILES,"activity change, negative = viability loss [%]",Potency
CCCCOCCOCCSC#N,0.705,
CC1(N)CCC(C(C)(C)N)CC1 (stereo not drawn),3.89,
CCCCC(CC)CNCC(CC)CCCC (stereo not drawn),-1.56,
Nc1nc(CC(=O)O)cs1,3.5,
N#Cc1ccccc1,3.09,
O=[N+]([O-])c1ccc(Cl)cc1Cl,-0.762,
C=CCCCCCCC=C,-4.15,
CC(O)COC(C)(C)C (stereo not drawn),-0.0481,
CC(C)C(C)C,-4.24,
CCN(C(=O)N(CC)c1ccccc1)c1ccccc1,-11.1,
O=C(O)c1ccc(CO)o1,-15.9,
Cc1ccc(C)o1,0.15,
O=CNc1ccccc1,2.17,
NS(=O)(=O)O,-2.3,
CC(=O)OCCC(C)C,5.83,
Cc1cccc(Br)c1,-9.69,
NC(=S)NNC(N)=S,-2.91,
Cc1cccc2cccnc12,6.18,
CC(=O)c1ccccn1,3.85,
